An excerpt weighted towards active compounds, which were near 6.6% of everything screened.
BoNT F protease: BoNT/F light chain protease inhibitors, primary screen, biochemical, flow cytometry, MLPCN library. inhibition, % at 10 µM. Multiplex microsphere protease cleavage assay. 360,000 tested, 0.22% active; in the data active means inhibition above about 35%, passing the limit was not always enough; inconclusive means no clear call, values can overlap the other calls; further: plate controls were buffer without enzyme for full effect and enzyme alone for no effect
Autofluor counter: compound fluorescence in toxin protease inhibitor counterscreen; 360,000 tested, 3.1% active; compound autofluorescence counterscreen, microsphere flow cytometry; hits give high values; fluorescence intensity (test concentration not listed); AID 624483; in the data active means fluorescence intensity above about 16000; inconclusive means no clear call, values can overlap the other calls
GDH-TPI counter-1: GDH-TPI coupling enzyme inhibitors, primary screen, artefact control for M. tuberculosis FBA inhibitor project, biochemical, absorbance, full deck; AID 588335, 2011; GDH-TPI coupled enzyme counterscreen, NADH absorbance; 360,000 tested, 1.2% active; inhibition, % at 4.8 µM; in the data active means inhibition above about 30%;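 further: 0% = DMSO wells and 100% = wells lacking the enzyme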
BoNT-A LC inh2: BoNT/A light chain protease inhibitors, primary screen, biochemical, flow cytometry, MLPCN library | Botulinum neurotoxin type A light chain protease (Clostridium botulinum A str. ATCC 3502) | multiplex microsphere protease substrate cleavage | inhibition, % at 10 µM | 360,000 tested, 0.17% active | AID 588499, 2011; further: plate controls were buffer without enzyme for full effect and enzyme alone for no effect
Anthrax LF inh2: Bacillus anthracis LF protease inhibitors, primary screen, biochemical, multiplex microsphere, MLPCN library | inhibition, % at 10 µM | AID 588501, 2011 | Lethal factor (Bacillus anthracis), P15917 | 360,000 tested, 0.12% active | multiplex microsphere protease cleavage assay; further: plate controls were buffer without enzyme for full effect and enzyme alone for no effect
Mtb FBA inh: Mtb FBA enzyme inhibitors, primary screen, biochemical, fluorescence, strain H37Rv; inhibition, % at 1 µM; 360,000 tested, 2.3% active; Fructose-bisphosphate aldolase (Mycobacterium tuberculosis (strain ATCC 25618 / H37Rv)), …; AID 588726, 2011; purified M. tuberculosis FBA, fluorescence read-out; in the data active means inhibition above about 27%;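 further: 0% = vehicle and 100% = reference inhibitor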
Target sequence (P9WQA3 whole entry, looked up): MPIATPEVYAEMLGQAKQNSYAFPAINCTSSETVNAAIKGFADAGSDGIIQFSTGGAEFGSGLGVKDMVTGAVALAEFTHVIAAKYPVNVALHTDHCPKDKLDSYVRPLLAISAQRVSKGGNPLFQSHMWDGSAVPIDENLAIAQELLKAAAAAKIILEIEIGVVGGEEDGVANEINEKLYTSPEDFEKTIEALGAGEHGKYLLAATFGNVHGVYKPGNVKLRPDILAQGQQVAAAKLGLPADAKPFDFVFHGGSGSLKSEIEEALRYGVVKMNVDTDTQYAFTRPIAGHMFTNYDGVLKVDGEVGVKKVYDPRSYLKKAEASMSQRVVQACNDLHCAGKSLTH
Mtb FBA inh conf: M. tuberculosis aldolase blockers, biochemical, fluorescence, strain H37Rv, confirmation | shares compounds with Mtb FBA inh | purified M. tuberculosis FBA, fluorescence read-out | inhibition, % at 1 µM | 5,600 tested, 78% active; in the data active means inhibition above about 27%;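 further: 0% = vehicle wells and 100% = reference inhibitor wells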
GDH-TPI counter-2: GDH-TPI coupling enzyme inhibitors, artefact control for M. tuberculosis FBA inhibitor project, biochemical, fluorescence, high throughput | AID 652141, 2013 | inhibition, % at 1 µM | GDH-TPI coupled enzyme counterscreen | 5,600 tested, 81% active | shares compounds with Mtb FBA inh; in the data active means inhibition above about 10%
GDH-TPI DR: GDH-TPI coupling enzyme inhibitors, dose response, artefact control for M. tuberculosis FBA inhibitor project, biochemical, fluorescence, IC50 | IC50, µM | AID 652145, 2013 | shares compounds with Mtb FBA inh | GDH-TPI coupled enzyme assay, artifact counterscreen | 170 tested, 79% active; call rule not given here
* hit, by the source's call; ? = inconclusive; . = no result shown; + = active, no number. Unless noted, no stated cut-off is given here; in the data, active means inhibition above about 30%; inconclusive means no clear call, values can overlap the other calls; inactive means below that.

SMILES	BoNT F protease	Autofluor counter	GDH-TPI counter-1	BoNT-A LC inh2	Anthrax LF inh2	Mtb FBA inh	Mtb FBA inh conf	GDH-TPI counter-2	others
CCN1CCN(C(=S)Nc2cc(S(=O)(=O)N(CC)CC)ccc2C)CC1	4	4014	-11	0	-4	0	.	.
CCOC(=O)CN1C(=O)C2(OCCCO2)c2ccccc21	2	10049	-1	0	-1	-3	.	.
NC(=O)NC(=O)C(c1ccccc1)N1CCN(S(=O)(=O)Cc2ccccc2)CC1 (centres undefined)	-6	2732	-4	0	-8	1	.	.
N#C/C(=N\Nc1ccc(Cl)c(Cl)c1)C(=O)C1CC1	.	.	18	.	.	66*	1	-3
O=S(=O)(Nc1nc2cc3c(cc2nc1Cl)OCCO3)c1ccccc1	-5	3962	3	0	1	48*	61*	37*
Cc1c(O)cnc2nn(-c3ccccc3)c(=N)n12	-3	6240	.	0	-6	91*	81*	52*
CNc1nc(-c2ccccc2)c2sccc2n1	-11	3975	17	0	-6	78*	8	-4
CN(Cc1ccccc1)C(=O)[C@@H]1CCCN1C(=O)[C@@H]1CCCN1C(=O)OC(C)(C)C	-1	5538	.	0	14	.	.	.
CCN1C[C@]2(COC)CC[C@H](O)[C@]34C1[C@](O)([C@@H](OC)[C@H]23)[C@@]1(O)C[C@H](OC)[C@H]2C[C@@H]4[C@@H]1[C@H]2OC	1	5359	-10	0	4	1	.	.
CCC(=NCc1ccco1)c1c(C(F)(F)F)[nH]n(-c2nc3ccccc3s2)c1=O	-14	6635	7	-2	-3	1	.	.
CCCNC(=O)NC(=O)COC(=O)c1ccc(OC)c(S(=O)(=O)N2CCCc3ccccc32)c1	8	3635	-3	0	-5	10	.	.
CCC1C(c2ccccc2)N(C)C(c2ccccc2)CC1(O)c1ccccc1 (centres undefined)	2	3058	-4	-1	-2	-3	.	.
Cn1c(NCCCO)nc2c(c1=O)C1(CCCCC1)Cc1ccccc1-2	-84	5186	15	-7	-5	65*	122*	85*
N#Cc1nc(-c2cccs2)oc1N1CCN(Cc2ccccc2)CC1	-16	9620	27	-2	-9	51*	12	6	GDH-TPI DR=1.8*
Cc1ccccc1Nc1n[nH]c(=S)s1	-10	3376	2	0	5	2	.	.
CC(=O)NC(C)c1nc2ccccc2n1CC(=O)NC(C)CCc1ccccc1 (centres undefined)	-4	5145	6	0	0	-1	.	.
Cc1ccc(S(=O)(=O)N(C)CCCC(=O)NC(C)(C)C)cc1	-6	2825	-1	-2	-3	2	.	.
Cc1cc(OCC(=O)NCCCn2ccnc2)c2c(C)cc(=O)oc2c1	3	6238	10	2	3	78*	108*	74*
CC1=CC=CC2=NC(=O)CC(C)(C(=O)N(CC(=O)NC3CCCC3)Cc3ccc(Cl)cc3)N12 (centres undefined)	2	3203	16	-1	2	106*	+	+
Cc1cc(C)c2c(N)c(C(=O)NN3CC(=O)N(c4ccccc4)CC3=O)sc2n1	0	5498	2	0	1	57*	188*	129*
COc1ccccc1-c1nc2ccccc2nc1-c1ccccc1OC	-4	2418	11	0	1	28*	166*	140*
Cc1ccc(S(=O)(=O)n2cc(CO)c3ccccc32)cc1	?	3527	-1	0	-14	2	.	.
CC(C)n1ncc2c(C(=O)NCCc3ccc(S(N)(=O)=O)cc3)cc(C3CC3)nc21	.	.	-2	.	.	28*	+	+
CCN1CCCC1CNC(=O)c1cc2cc(F)ccc2[nH]1 (centres undefined)	-11	4760	-1	-2	3	30*	+	+
C[N+]1(CC(=O)OCCCc2ccccc2)CCCC1	-4	2653	2	0	-1	0	.	.
SMILES	BoNT F protease	Autofluor counter	GDH-TPI counter-1	BoNT-A LC inh2	Anthrax LF inh2	Mtb FBA inh	Mtb FBA inh conf	GDH-TPI counter-2	others
CCN1CCN(CCNC(=O)c2ccc3nc(-c4cccc(C)c4)c(-c4cccc(C)c4)nc3c2)CC1	-5	5827	18	2	-1	30*	59*	51*
COc1ccc2nc3oc(C(=O)N4CCC5(CC4)OCCO5)cc3cc2c1	3	1990	13	0	0	50*	187*	156*
O=C(Cc1cccc2ccccc12)Nc1ccc(-c2cc3ccccc3oc2=O)cc1	3	2700	22	-1	-10	53*	75*	49*
CN1c2ccccc2Oc2nnc(Cl)cc21	-3	2644	7	0	-1	28*	51*	38*
c1ccc2nc(-c3nc4ccccc4o3)ccc2c1	0	11703	20	0	-3	69*	118*	104*
Cc1ccc(C2C3=C(CC(C)(C)CC3=O)Nc3onc(C)c32)cc1 (centres undefined)	8	2669	5	0	-2	46*	3	-1
O=C(O)C1CC(=O)N(c2ccc(OCc3ccc(Br)cc3)cc2)C1 (centres undefined)	-3	3344	3	0	18	3	.	.
Cc1c(OC(C)C(=O)NCC(O)c2ccccc2)ccc2c3c(c(=O)oc12)CCCC3 (centres undefined)	-4	4836	21	-4	-3	48*	+	197*
N=c1c(C(=O)NC2CCCCC2)cc2c(=O)n3ccccc3nc2n1Cc1ccc(F)cc1	13	5198	4	11	12	40*	70*	51*
CCCc1cc(=O)oc2cc(OCC(=O)NCc3ccccn3)ccc12	8	4914	3	0	0	25	.	.
Cc1nn(-c2cc(N3CCNCC3)ccc2[N+](=O)[O-])c(=O)c2ccccc12	-2	3082	18	0	-2	1	.	.
COC(=O)N/N=C/c1cc(Cl)cc(Cl)c1OCc1ccc(F)cc1	-11	2313	20	-1	-5	0	.	.
CCCC[n+]1ccn(-c2nc3ccccc3nc2[N-]S(=O)(=O)c2ccccc2)c1	-3	5842	14	1	1	33*	+	197*

High-throughput results deposited in PubChem BioAssay by several laboratories.
